Reference: PubChem BioAssay (EPA / NIEHS)
The source made the active and inactive calls. The calls were made as follows: active = hit-call score of the fitted dose curve at least 0.9, where 1 is the maximum; inactive = score below 0.9.

These compounds were tested on Keratin 19 (KRT19), KRT19 (gene 3880) (assay: LTEA_HepaRG_KRT19: Life Technologies and Expression Analysis (LTEA) Assay for Keratin 19 (KRT19) using HepaRG (AID 2283512)). Settings: mRNA level, 48 h; actives raise or lower the signal.
Protocol: LTEA_HepaRG is a cell based, multiplexed-readout assay that uses HepaRG, a human liver cell line, with measurements taken at 48 hours after chemical dosing on a 96-well plate.LTEA_HepaRG_KRT19 is one of 102 assay component(s) measured in the LTEA HepaRG cell culture assay. It is a marker of Cell proliferation, survival, death.Data from the assay component LTEA_HepaRG_KRT19 was analyzed into 1 endpoint. This assay endpoint, LTEA_HepaRG_KRT19, was analyzed with bidirectional fitting relative to DMSO as the negative control and baseline of activity. Using a type of inducible reporter, measures of mRNA induction for gain or loss-of-signal activity can be used to understand regulation of transcription factor activity. To generalize the intended target to other relatable targets, this assay endpoint is annotated to the filaments intended target family, where the subfamily is keratin.
A total of 1060 chemcials from the ToxCast library were tested in eight-point concentration-response experiments. Cell culture and cytotoxicity assays were conducted at Thermo Fisher Scientific's Custom Services facility (Madison, WI). A single lot of human HepaRG cells (Thermo Fisher Scientific, Frederick, MD) was used for the cell culture experiments. 96-well format collagen type I coated plates of human HepaRG cells were prepared using established methods. Briefly, cryopreserved HepaRG cells were thawed, plated at a density of approximately 100,000 cells/well in HepaRG Thaw, Plate, and General Purpose media (HPRG770, Thermo Fisher Scientific), and incubated for 48 hours. 0.5% DMSO was selected as vehicle control to balance the requisite need of DMSO in HepaRG cultures to maintain differentiation (for example, baseline metabolism, proportions of hepatocytes vs. cholangiocytes), while enabling further hepatic receptor pathway activation (for example, PXR and CAR) in response to chemical exposure. 48 hours after plating, the culture medium was replaced with HepaRG Serum-Free Incudtion Media. Cells were exposed to each test chemical in duplicate and maintained in CO2 incubators for another 48 hours. Chemical plates were thawed to room temperature and 200x concentrations of treatment groups were prepared. 8-point conentration-reponse curves were made with the highest exposure at 100 uM, followed by half-log dilutions, all in 0.5% DMSO. Each test plate contained variouse controls, induction positive controls (1mM phenobarbital), cytotoxicity positive controls ([…] aflatoxin B1), vehicle controls (0.5% DMSO), and total lysis controls (0.5% DMSO). Cell morphology images were taken using an Essen IncuCyte FLR automated microscope, with six 96-well plates imaged in about 24 minutes. Images were captured and exported and JPEG files. Spent culture media was transfered to black-well plates for the LDH assay, and remaining media was sorted at -80 C for later use. Cells were treated with RLT buffer and frozen until shipped for gene expression analysis. Total RNA was isolated from the cell suspension in 75 uL of Buffer RLT (Qiagen, Germantown, MD 20874) by Quintiles/Expression Analysis (Durham, NC) using a custom isolation procedure. Total RNA from each plate well was transferred to a preamplification plate. Fluidigm's 96.96 Dynamic ArrayTM (Fluidigm, Amsterdam, the Netherlands) technology was used for gene expression analyses by quantitative reverse transcription polymerase chain reaction (qRT-PCR, performed by Quintiles/Expression Analysis, Durham, NC)89. Standard TaqManTM Assays (Applied Biosystems/ThermoFisher Scientific, Foster City, CA) were used to assess the expression of 93 genes selected based on their selectivity and sensitivity to important hepatic receptors known to be modulated by environmental chemicals; importance in human hepatocyte functionality; and hepatotoxicity. […]

outcome, inactive:
CC(C)c1cccc(C(C)C)c1NC(=O)NS(=O)(=O)c1cc(C(C)(C)O)co1
Cc1ccc(-c2cc(C(F)(F)F)nn2-c2ccc(S(N)(=O)=O)cc2)cc1
COC(=O)[C@H]1[C@H]2C[C@@H]3c4[nH]c5cc(OC)ccc5c4CCN3C[C@H]2C[C@@H](OC(=O)c2cc(OC)c(OC)c(OC)c2)[C@@H]1OC
NC(=Nc1ccccc1)Nc1ccccc1
CCCCCCC(C=O)=Cc1ccccc1
CC(=O)O
CS(=O)(=O)c1ccc([C@@H](C[C@H]2CCC(=O)C2)C(=O)Nc2cnccn2)cc1Cl
CN(C)CCCN(C)CCCN(C)C
CC(=O)[C@@]1(O)CC[C@H]2[C@@H]3CCC4=CC(=O)CC[C@]4(C)[C@H]3CC[C@@]21C
NC=O
Nc1nc(Cl)nc2c1ncn2[C@H]1C[C@H](O)[C@@H](CO)O1
CCCCC(CC)COC(=O)CCCCCCCC(=O)OCC(CC)CCCC (stereo not given)
C/C=C/C=C/C(=O)O
NC1CCCCC1
O=[Si]=O
CC(C)c1cccc(C(C)C)c1
CCC(C)N(C)C(=O)c1cc2ccccc2c(-c2ccccc2Cl)n1 (stereo not given)
CC1(C)C(=O)NC(=O)N1CO
CCCCCCCCCCCCCCOS(=O)(=O)O
Oc1ccccc1O
O=C(O)c1cccnc1
CC(C)(C)c1ccccc1
O=C1c2c(O)cccc2Cc2cccc(O)c21
O=C1CCCCC1
S=c1[nH]c2ccccc2s1
CC(C)COC(=O)CCCCC(=O)OCC(C)C
O=C(O)c1[nH]n(-c2ccc(S(=O)(=O)O)cc2)c(=O)c1N=Nc1ccc(S(=O)(=O)O)cc1
COC(=O)CCCC(=O)OC
O=C1O[C@H]([C@H](O)CO)C(O)=C1O
N[C@@H](Cc1c[nH]c2ccccc12)C(=O)O
C=CCc1ccc(OC)c(OC)c1
CC(COCC(C)OC(=O)c1ccccc1)OC(=O)c1ccccc1 (stereo not given)
CCOCCOCCO
CC(=O)OC1CC(C)OC(C)O1 (stereo not given)
Oc1ccc(O)cc1
C#CC(O)C(CC)CCCC (stereo not given)
CCCCCCCC(=O)OC

AC50, active:
CN(C)C(=O)NC1(c2ccccc2)CCN(CC[C@@]2(c3ccc(F)c(F)c3)CN(C(=O)c3ccccc3)CCO2)CC1 27 µM
CCc1nc(N)nc(N)c1-c1ccc(Cl)cc1 75.5 µM
CC1=C(C)S(=O)(=O)CCS1(=O)=O 76.6 µM
